Hits are enriched below; roughly 3.6% of the tested compounds scored in any of these assays.
Pf apPOL block – Pf-apPOL DNA polymerase inhibition | AID 1794808 | inhibition, % at 10 µM | Recombinant Pf-apPOL, molecular beacon fluorescence, 1.5 h | hit rate 0.25% among 210,000
mHTT CaM bind – disrupts binding of mutant huntingtin to calmodulin. hit rate 3.6% among 190,000. AID 1671202. AlphaScreen His-mHTT/GST-CaM binding, luminescence. inhibition, % at 15 µM;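 further: 0% = both proteins with DMSO and 100% = one protein alone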
* marks the source's active call; other numbers are inactive results. No stated cut-off is given here; in the data, active means inhibition above about 50%; inactive means the rest.

`O=C(Nc1ccc2c(c1)OCO2)C(=O)NC1CC1` gave Pf apPOL block 4 and mHTT CaM bind -4.
For COc1ccc(C2CC(c3cccc(C)c3)=NN2C(=O)CN2CCCCC2)cc1 (stereo not drawn) the results were Pf apPOL block -2 and mHTT CaM bind 41.
`C(=C1c2ccccc2-c2ccccc21)c1ccccn1` gave Pf apPOL block -4 and mHTT CaM bind -142.
`CCc1ccc(C2=CC(c3ccc(OC)c(OC)c3OC)n3ncnc3N2)cc1` (stereo not drawn) gave Pf apPOL block -3 and mHTT CaM bind 35.
For O=C(Cn1cnc2ccccc2c1=O)NCCOc1ccc(-c2ccccn2)nn1 the results were Pf apPOL block -6 and mHTT CaM bind 100*.
For Cn1cc(C(=O)NCC2CCCO2)c2[nH]c(=O)n(-c3ccc(F)cc3)c(=O)c21 (stereo not drawn) the results were Pf apPOL block -9 and mHTT CaM bind -11.
`Cc1cc(C)nc(NS(=O)(=O)c2ccc(NC(=O)C3C(C=C(Cl)Cl)C3(C)C)cc2)n1` (stereo not drawn) gave Pf apPOL block -5 and mHTT CaM bind 67*.
`CC(C)c1ccccc1NC(=O)Cc1csc(Nc2ncccn2)n1` gave Pf apPOL block -3 and mHTT CaM bind 2.
Screening O=C(c1cccs1)N1CCN(c2nc(CN3CCOCC3)cs2)CC1 returned Pf apPOL block 2 and mHTT CaM bind 12.
For CN(C)c1ccc(Nc2nc(-c3ccncc3)cs2)cc1 the results were Pf apPOL block -1 and mHTT CaM bind 39.
`COc1ccc(C=Nc2c(-c3ccc(O)c(OC)c3)nc3ccccn23)cc1O` gave Pf apPOL block -3 and mHTT CaM bind 32.
For O=C(Nc1nc(-c2ccccc2)c(-c2ccccc2)o1)c1cccs1 the results were Pf apPOL block 2 and mHTT CaM bind 62*.
c1nc(NCc2ccc3c(c2)OCO3)c2nc3n(c2n1)CCCC3 was read as Pf apPOL block -4 and mHTT CaM bind -3.
For CS(=O)(=O)NCc1ccc2c(c1)N(C(=O)c1ccc(Cl)cc1)CC2 the results were Pf apPOL block -2 and mHTT CaM bind -10.
CCN(CC)C(=O)Oc1ccc2c(c1)OC(=Cc1ccc(OC)c(OC)c1)C2=O was read as Pf apPOL block -5 and mHTT CaM bind -3.
COc1ccc2[nH]c(C)c(CCC(=O)O)c(=O)c2c1 was read as Pf apPOL block -1 and mHTT CaM bind 6.
COc1ccc(/C=C2\C(=O)Nc3ccc(Br)cc32)cc1O was read as Pf apPOL block -8 and mHTT CaM bind 99*.
For Cc1cc(OCC(=O)N2N=C3CCCCC3C2(O)C(F)(F)F)ccc1Cl (stereo not drawn) the results were Pf apPOL block 3 and mHTT CaM bind 80*.
Screening Cn1cc2c3c(cccc31)CN(C(=O)c1cc(F)cc(F)c1)CC2 returned Pf apPOL block -1 and mHTT CaM bind 30.
Screening Cc1cccn2c(=O)c3cc(C(=O)NCc4ccccc4)c(=N)n(CC4CCCO4)c3nc12 (stereo not drawn) returned Pf apPOL block 8 and mHTT CaM bind 1.
`COc1ccc(C(F)(F)F)cc1NC(=O)C1CCCN(c2ccc(-c3ccco3)nn2)C1` (stereo not drawn) gave Pf apPOL block -4 and mHTT CaM bind 77*.
For CCN1CCC2(CC1)N=C(c1ccccc1O)CC(c1ccccc1O)N2 (stereo not drawn) the results were Pf apPOL block -3 and mHTT CaM bind 35.
For Oc1cc2c(cc1C(c1ccc3c(c1)OCO3)N1CCOCC1)OCO2 (stereo not drawn) the results were mHTT CaM bind 94*.
Cc1oc2cc3oc(=O)c4c(c3cc2c1-c1ccccc1)CCC4 was read as Pf apPOL block 14 and mHTT CaM bind -9.
CNC(=O)N1CCc2[nH]cnc2C1c1ccncc1 (stereo not drawn) was read as Pf apPOL block -2 and mHTT CaM bind -5.
`CC(C)(C)n1nc2c(c1NC(=O)c1cccc(Br)c1)CSC2` gave Pf apPOL block 3 and mHTT CaM bind 53*.
For Cc1nc(C)c(Cc2ccc(Cl)cc2)c(N2CCN(C(=O)C3CCOC3)CC2)n1 (stereo not drawn) the results were Pf apPOL block -2 and mHTT CaM bind 64*.
`COCCN=C1Nc2ccccc2NC12CCCN(C(=O)Nc1ccc(F)cc1F)C2` (stereo not drawn) gave Pf apPOL block -5 and mHTT CaM bind 100*.
O=C(NC1CCN(c2nnc3ccc(Cl)cn23)CC1)c1cccs1 was read as Pf apPOL block 0 and mHTT CaM bind -1.
`C=CCNC(=O)N1CCC(c2nc(C)ccc2C(=O)NCC)CC1` gave Pf apPOL block -2 and mHTT CaM bind -2.
O=C(CN1CC(c2nc(C3CC3)no2)C1)NCc1ccco1 was read as Pf apPOL block -22 and mHTT CaM bind -8.
CC(=O)Nc1nc(-c2ccc(C)cc2)c(-c2ccccc2)s1 was read as Pf apPOL block 0 and mHTT CaM bind 34.
`Cc1onc(-c2c(Cl)cccc2Cl)c1C(=O)On1c(-c2ccccc2)nc2ccccc2c1=O` gave Pf apPOL block -3.
For CC(C)c1nc(N2CCCC2=O)sc1C(=O)N1CCN(c2ccc(F)cc2)CC1 the results were Pf apPOL block -1 and mHTT CaM bind 32.
O=C(OCc1cc(-c2ccc(F)cc2F)on1)c1ccc(=O)oc1 was read as Pf apPOL block 81* and mHTT CaM bind 100*.
For CCCC(=O)NC(c1ccc(Cl)cc1Cl)c1cc([N+](=O)[O-])c2cccnc2c1O (stereo not drawn) the results were Pf apPOL block -3 and mHTT CaM bind 99*.
`CCCC1c2cccn2CCN1C(=O)Nc1cccc(F)c1` (stereo not drawn) gave Pf apPOL block -13 and mHTT CaM bind 26.
For CCOc1ccccc1C(=O)N1CCC(CCOC)CC1 the results were Pf apPOL block 67* and mHTT CaM bind -4.
For CC(=O)N1CCc2nc3cc(-c4ccccc4Cl)[nH]n3c(=O)c2C1 the results were Pf apPOL block 2 and mHTT CaM bind -2.
For CCOc1ccc2nc(C)cc(Nc3ccc(OCc4ccccc4Cl)cc3)c2c1 the results were Pf apPOL block -2 and mHTT CaM bind 98*.
Screening OC(CN1CCN(c2c(Cl)cncc2Cl)CC1)C(F)(F)F (stereo not drawn) returned Pf apPOL block -10.
For O=C(Nc1nnc(-c2ccc(Cl)cc2Cl)o1)c1c(F)cccc1F the results were Pf apPOL block -8 and mHTT CaM bind -6.
Screening CC(=O)N1CCc2[nH]c3ccc(C(=O)NCc4ccc(N5CCN(C)CC5)cc4)cc3c2C1 returned Pf apPOL block -2 and mHTT CaM bind 21.
COc1ccccc1C1=NN(C(=O)CN2CCCCC2)C(c2cccc(F)c2)C1 (stereo not drawn) was read as Pf apPOL block -6 and mHTT CaM bind 21.
`Cc1[nH]c2ccccc2c1C(=O)C(=O)NC1CC(C)CC(C)(C)C1` (stereo not drawn) gave Pf apPOL block -8 and mHTT CaM bind 1.
Screening Cc1ccc(N2CCn3c2nnc(C(=O)NC(C)CCc2ccccc2)c3=O)cc1 (stereo not drawn) returned Pf apPOL block -7 and mHTT CaM bind -12.
Screening COc1ccc2nc(-c3ccco3)c(-c3ccco3)nc2c1 returned Pf apPOL block 0 and mHTT CaM bind 99*.

High-throughput results deposited in PubChem by University of Kansas High Throughput Screening Laboratory.
